Experimental data published in PubChem BioAssay.
Calls of active or inactive are those of the source. No stated cut-off is given here; in the data, active means inhibition above about 30%; inactive means the rest.

Assay: growth suppression of yeast trafficking mutant, preliminary HTS, modulators of trafficking downstream of Golgi apparatus project, 1536-format plate, OD 615 nm (AID 637)
Conditions: yeast transport mutant growth, absorbance 615 nm, 18 h; active compounds read high

inhibition, inactive:
COC(=O)c1cnn2c(C(F)(F)F)cc(-c3ccco3)nc12 0.82%
CCOC(=O)c1ccc(NC(=O)CCc2nc(-c3cccc(C)c3)no2)cc1 13%
COc1ccccc1C(=O)N1CCN=C1SCc1cccnc1 -2.06%
c1cncc(-c2nnc3sc(-c4ccco4)nn23)c1 4.68%
CC1CN(c2nc(-c3ccccc3)nc3ccccc23)CC(C)O1 (stereo not given) -5.67%
O=C(NC1CCN(Cc2nnnn2CCc2ccccc2)CC1)c1ccccc1F -0.5%
O=S(=O)(c1ccc(OCC(O)CN2CCC(Cc3ccccc3)CC2)cc1)N1CCOCC1 (stereo not given) -5.24%
COc1ccc(C2N(C(=O)c3ccccc3)CCN2C(=O)c2ccccc2)cc1 5.41%
CCSC1=NCN(CCCC(=O)O)CN1 -0.16%
O=C(CCOc1ccccc1)NCc1ccccc1 28.9%
CCOC(=O)c1ccccc1NC(=O)c1cc2sccc2n1C -2.38%
C=CCn1c(SCC(=O)NC23CC4CC(CC(C4)C2)C3)nc(O)cc1=O -0.48%
O=C(OCc1ccc2c(c1)OCO2)c1ccc(S(=O)(=O)N2CCCCC2)cc1 -2.5%
COC(=O)N1CC(c2ccccc2)CC1=O (stereo not given) -6.51%
COc1ccc(C2=Nn3c(nnc3-c3ccccc3)SC2)cc1OC 5.65%
CCOc1ccc(Cl)cc1S(=O)(=O)N1CCCC1 -1.11%
Cn1c(SCCN2CCCCC2)nnc1-c1ccccc1Br 5.48%
O=C(COc1ccccc1)N1CCN(C(=O)c2cccc(F)c2)CC1 6.72%
COc1ccc(CN2CC(C(=O)NCCCOC(C)C)CC2=O)cc1 (stereo not given) 0.81%
COC(=O)CSc1nc(C)c(C(C)=O)cc1C#N -0.65%
Cn1c(=O)c2c(nc(Br)n2CCSc2ncccn2)n(C)c1=O -10.2%
O=C(NCC(c1cccnc1)N1CCOCC1)c1cccs1 (stereo not given) 11.2%
O=C(CSc1nnnn1-c1ccc(Cl)cc1)NC(=O)Nc1ccc2c(c1)OCCO2 3.02%
Cc1nc2sc(C(c3ccco3)N3CCN(c4ccccc4F)CC3)c(O)n2n1 (stereo not given) 0.95%
CC1CCCCC1NC(=O)CN1CCN(Cc2ccccc2Cl)C1=O (stereo not given) -7.67%
COc1ccc(-n2c(=O)[nH]cc(C(=O)Nc3ccc(NC(C)=O)cc3)c2=O)cc1 0%
CCN(CC)CCN1C(=O)C(=O)/C(=C(/O)c2c(C)[nH]c(C(=O)OC)c2C)C1c1ccco1 (stereo not given) -0.16%
Cc1nc(N2CCc3ccccc32)[nH]c(=O)c1CCC(C)C 6.17%
C=COC(=O)CSc1snc(SCC(=O)OC)c1C#N 6.98%
COc1ccc2[nH]c(=O)c(CN(C(=O)c3ccncc3)C(C)C)cc2c1 4%
Cc1ccc2cc3cc(C(=O)N4CC(C)CC(C)C4)oc3nc2c1 (stereo not given) -6.35%
O=C(C1CCN(c2nnnn2-c2ccccc2)CC1)N1CCN(c2ccccc2)CC1 5.08%
CCCCSCCCNC(=O)CS(=O)Cc1nc(-c2cccc(C)c2)oc1C (stereo not given) -1%
Cc1cc(C)n(-c2nnc(C)n2/N=C/c2ccccc2F)n1 4.59%
O=C(O)c1cc(-c2ccccc2Cl)n[nH]1 2.38%
O=C1c2ccccc2C(=O)N1CC(O)Cn1nnc2ccccc21 (stereo not given) -3.71%
COCCN(C(=O)CCC(=O)Nc1ccccn1)C(C(=O)NC1CCCC1)c1ccc(OC)cc1 (stereo not given) -0.49%
CCOC(=O)c1ccccc1NC(=O)COC(=O)C1=COCCO1 3%
Cc1ccc(-c2cc(C(=O)O)n[nH]2)o1 -0.16%
Cn1c(=O)c2c(nc(SCCCO)n2Cc2ccccc2Cl)n(C)c1=O 2.62%
